Shown are actives, neighbours in structure and some others; about 5.2% of the full set was active somewhere.
Sfp PPTase inh = blocks B. subtilis Sfp PPTase activity | Q9F4F7 | Biochemical Sfp PPTase activity, qHTS | Potency, µM, inactives show largest response in the series, negative = inhibition, most hits filed as inhibitors | 310,000 tested, 3.5% active | AID 1490;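 further: the enzyme is Sfp with the accession as filed and its product quenches rhodamine fluorescence; 0% = enzyme reaction without inhibitor and -100% = no enzyme wells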
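Buffer: 50 mM Hepes-Na pH 7.6, 10 mM MgCl2, 0.01% Nonidet P-40, 0.01% BSA. Enzyme 15 nM, pre-exposed to compound 15 min; substrates then added and fluorescence change tracked over 30 min.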
PLK1 PBD inh = PLK1 (human) polo-box domain binding inhibition | P53350 | Plk1 PBD binding of FITC phosphopeptide, fluorescence polarization | Potency, µM, without a hit: max response, negative = inhibition, usual class: inhibitors | 360,000 tested, 2.8% active; further: series mostly up to about 57 µM; nearly all actives have a fitted effect of over 65% in size
TrxR1 substrate = rat thioredoxin reductase 1 substrate activity | 390,000 tested, 0.01% active | purified TrxR1 substrate turnover, NADPH consumption readout | Potency, µM (titrated, usually from 114 µM), inactives show top-dose activity change, negative = substrate turnover | O89049; further: nearly all actives have a fitted effect of over 50% in size
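Rat TrxR1, dispensed at 90 nM, was prereduced with 400 uM NADPH (final) for 5 min at ~22 deg C, then incubated with compound 15 min before 400 uM selenite. A first-read NADPH fluorescence drop versus no-compound background flagged substrates.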
rTrxR1 inhibitor = blocks rat thioredoxin reductase 1 | Potency, µM (series often up to 114 µM), for the others: at the top dose activity change, negative = inhibition, hits mostly inhibitors | AID 588453 | O89049 | recombinant rTrxR1, NADPH fluorescence consumption, selenite substrate | 390,000 tested, 1% active; further: nearly all actives have a fitted effect of over 65% in size
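Rat TrxR1 (90 nM in the dispensed reagent) was pre-reduced with 400 uM NADPH for 5 min at room temperature, then incubated with compound for 15 min. After 400 uM selenite was added, NADPH fluorescence (Ex 340/Em 450 nm) was followed for 8 min.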
VDR inhibitor = blocks the human vitamin D receptor; 400,000 tested, 0.93% active; AID 504847; VDR-SRC2-3 peptide fluorescence polarization, 2 h; Potency, µM, without a hit: max response, negative = inhibition, most hits filed as inhibitors
Target sequence (P11473 whole entry, looked up): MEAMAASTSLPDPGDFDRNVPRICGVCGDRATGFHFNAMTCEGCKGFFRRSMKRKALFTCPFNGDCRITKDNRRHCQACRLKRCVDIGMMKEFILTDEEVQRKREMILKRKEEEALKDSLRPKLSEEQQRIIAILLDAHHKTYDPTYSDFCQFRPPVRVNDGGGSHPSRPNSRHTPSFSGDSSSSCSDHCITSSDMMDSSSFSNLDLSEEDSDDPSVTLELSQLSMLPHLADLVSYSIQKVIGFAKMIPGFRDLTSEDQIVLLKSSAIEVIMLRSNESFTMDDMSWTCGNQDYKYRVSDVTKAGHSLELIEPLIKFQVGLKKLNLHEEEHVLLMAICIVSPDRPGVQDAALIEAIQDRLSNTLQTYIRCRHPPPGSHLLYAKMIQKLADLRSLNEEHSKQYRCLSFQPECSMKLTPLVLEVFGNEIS
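Two reagent solutions held at 4 deg C in the dark were dispensed, compounds pinned at 23 nl, and the mixture incubated 2 h at room temperature. Read-out: fluorescence polarization of VDR–SRC2-3 peptide binding.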
IDH1 R132H inh = blocks human mutant IDH1 R132H enzyme | O75874 | IDH1-R132H enzyme, NADPH consumption, diaphorase/resazurin fluorescence | Potency, µM (titrated, usually from 76.6 µM), without a hit: top-dose activity change, negative = inhibition, usual class: inhibitors | 390,000 tested, 0.093% active | AID 602179; further: nearly all actives have a fitted effect of over 65% in size
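IDH1-R132H (0.5 ug/mL) preincubated 30 min with compound, then NADPH (0.016 mM) and alpha-KG (2 mM) added; 80 min at RT, pH 7.5. Remaining NADPH coupled via diaphorase/resazurin to fluorescence (540/590 nm); concentration-response curves normalized to no-enzyme control.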
* = called active by the depositor; ? = inconclusive; · = not tested or not shown; ! = a repeat was not active; [ ] = remark or other dose. The call rests on the fitted dose curve; in most records, active means well fitted curve in the direction sought with a large enough effect; inconclusive means small, poorly fitted or top-dose-only effect, or another doubt; inactive means no such curve, though single readings can be large; an effect the other way counts as inactive or inconclusive. Unless noted, on the % scale 0 is the no-effect control and ±100 the full control effect; potency means the concentration at half of the fitted maximal effect.

SMILES | Sfp PPTase inh | PLK1 PBD inh | TrxR1 substrate | rTrxR1 inhibitor | VDR inhibitor | IDH1 R132H inh
O=C1NC(=O)C(=Cc2cc([N+](=O)[O-])ccc2N2CCCCC2)C(=O)N1 | 15.7% | -7.8% | -5.5%[57.1 µM] | -2.9%[57.1 µM] | -3.5% | -0.8%
S=C=NCc1ccccc1 | 5.4% | · | · | · | 39.8µM* | ·
C/C(O)=C1\C(=O)[C@@H]2[C@H]3c4c[nH]c5cccc(c45)C[C@H]3C(C)(C)N2C1=O | 56.2µM* | · | · | · | ? | ·
C[Se]C[C@H](N)C(=O)O | · | · | 10.1%[57.1 µM] | ? | 7.2% | ·
CCOP(=S)(OCC)Oc1cc(C)oc(=O)c1Cl | 8.91µM* | 4.74µM* | -7.5% | -22.3% | 28.2µM* | 0.0%
O=C1NC(=O)C(=Cc2ccc3ccccc3c2)C(=O)N1 | 39.8µM* | 4.23µM* | 18.7% | ? | ? | 9.5%
CCCCn1c(O)c(C(C)=NCc2ccc3c(c2)OCO3)c(=O)[nH]c1=O | 3.5% | ? | 8.5%[57.1 µM] | 13.6%[57.1 µM] | -11.3% | 6.1%
Cc1c(C=C2C(=O)N(C)C(=O)N(C)C2=O)c(=O)n(-c2ccccc2)n1C | 21.8% | ? | 0.9% | -30.0% | -5.2% | 0.0%
CCOC(=O)c1c(NC(NC(=O)CF)C(Cl)(Cl)Cl)sc2c1CCCC2 (stereo not given) | -23.4% | 11.9µM* | 5.6%[57.1 µM] | 0.1%[57.1 µM] | 44.7µM* | 1.0%
O=C(O)c1cc(Oc2ccc([N+](=O)[O-])cc2)cc(Oc2ccc([N+](=O)[O-])cc2)c1 | 4.6% | · | · | · | 44.7µM* | ·
CCN1/C(=C\C=C\C2=[N+](CC)c3ccccc3C2(C)C)C(C)(C)c2ccccc21 | ? | 95.3% | 4.7% | -0.8% | -9.7% | 35.5µM*
COCCn1c(-c2ccccc2)cc(C(=O)O)c1C | · | 23.8µM* | 5.5% | 4.1% | -6.3% | 7.4%
O=C(CN1CCOCC1)c1cccc2ccccc12 | 39.8µM* | -23.4% | -2.5% | 17.8µM* | -19.8% | 8.2%
CN(N=O)c1ccc(O)c(O)c1 | · | · | -6.4%[57.1 µM] | 0.947µM* | 35.5µM* | ·
NCC(=O)c1ccc(Cl)c(Cl)c1 | · | · | 3.2% | 18.7% | · | ·
CCCC(C)c1nnc(NC(=O)CCS(=O)(=O)c2ccccc2)s1 (stereo not given) | 17.8µM* | 4.74µM* | -18.6% | 9.1%[57.1 µM] | 25.1µM* | -0.3%
COc1cc2nc(N3CCCN(C)CC3)nc(N(C)C3CCN(C)CC3)c2cc1OC | · | · | 90.1% | ? | · | ·
Cc1ccc(C(=O)c2cn(CC(=O)Nc3ccc(C(C)C)cc3)c3nc(C)ccc3c2=O)cc1 | · | · | 2.0% | 31.3% | 20.0% | 1.6%
O=C1NC(=O)N(Cc2ccccc2)C(=O)/C1=C/C=C/c1ccco1 | ? | 121.7% | -4.4% | ? | ? | 5.4%
COc1ccc(N2C(=O)NC(=O)/C(=C\c3cn(C)c4ccccc34)C2=O)cc1 | -13.2% | -0.7% | -8.5% | ? | -4.0% | 21.0%
N#C/C(=C\c1ccc(O)c(O)c1)C(N)=S | 0.178µM* | · | · | · | · | ·
O=C(CC[N+](=O)[O-])OCC1OC(O)C(OC(=O)CC[N+](=O)[O-])[C@@H](OC(=O)CC[N+](=O)[O-])C1OC(=O)CC[N+](=O)[O-] (stereo not given in full) | -5.7% | · | · | · | 4.8% | ·
Cc1o[nH]c(=O)c1C[C@H](N)C(=O)O | 79.4µM*! | · | · | · | 15.4% | ·
CC(C)(O)C1O[C@H]2CC[C@@]3(C)[C@@](O)(CC[C@H]4Cc5c([nH]c6ccccc56)[C@@]43C)C2=CC1=O (stereo not given in full) | -2.3% | · | · | · | -10.5% | ·
COC(=O)C(O)(c1c(C)[nH]n(-c2ccccc2)c1=O)C(F)(F)F (stereo not given) | 21.2% | 23.8µM* | -6.8%[57.1 µM] | -10.5%[57.1 µM] | ? | 4.3%
SMILES | Sfp PPTase inh | PLK1 PBD inh | TrxR1 substrate | rTrxR1 inhibitor | VDR inhibitor | IDH1 R132H inh
CCOC(=O)Cc1[nH]nc2c1C(c1ccoc1)C(C#N)=C(N)O2 (stereo not given) | -19.3% | ? | -7.6% | -7.5% | 8.7% | -2.7%
COc1ccc(CN2CCNCC2)cc1 | 12.6% | -12.0% | -0.7% | 35.5µM* | 5.1% | -1.5%
Cc1c(N=Nc2c(O)[nH]c(=S)[nH]c2=O)c(=O)n(-c2ccccc2)n1C | 44.7µM* | -18.0% | -16.8%[57.1 µM] | ? | -25.3% | 2.0%
CCN1C(=O)C(=C/C=C/c2ccco2)C(=O)N(CC)C1=S | 39.8µM* | ? | -0.8% | 4.47µM* | 84.6% | -28.0%
O=C(CCN1CCN(CCO)CC1)N1c2ccccc2Sc2ccc(C(F)(F)F)cc21 | -4.0% | 26.7µM* | 0.0% | 24.7% | ? | 5.6%
Cc1ccc(N2C(=O)NC(=O)/C(=C\c3ccc(N4CCOCC4)cc3)C2=O)cc1 | 17.8µM* | 5.97µM* | -5.2% | ? | ? | -1.7%
Cc1cccc2c3c(ccc12)C1=C(C(=O)C3=O)[C@@H](C)CO1 | -7.0% | · | · | · | 20µM* | ·
CCn1cc(C=C2C(=O)NC(=O)NC2=O)c2ccccc21 | -9.3% | 6.7% | -3.4% | 1.0% | 5.3% | 8.3%
Nc1cc2nc3ccccc3nc2cc1N | ? | 6.7µM* | 10.1%[57.1 µM] | 9.3%[57.1 µM] | 3.2% | -2.2%
C=CCn1c(O)c(N=Nc2c(C)n(C)n(-c3ccccc3)c2=O)c(=O)[nH]c1=S | 20µM* | -4.4% | -15.0% | -11.0% | ? | -2.2%
CC/C(=C(\c1ccc(O)cc1)c1ccc(OCCN(C)C)cc1)c1ccccc1 | 39.8µM* | 0.1% | 8.0% | 20.7% | -1.5% | -11.5%
CC(=O)CC(c1ccccc1)c1c(O)c2cc(O)ccc2oc1=O (stereo not given) | ? | · | · | · | -2.8% | ·
CC(=O)C1=C(O)C2C3c4c[nH]c5cccc(c45)CC3C(C)(C)N2C1=O (stereo not given) | 3.5% | · | · | · | -25.8% | ·
CCOC(=O)c1c(-n2c(C)cc(/C=C3/C(=O)NC(=O)N(CC)C3=O)c2C)sc2c1CCCC2 | · | ? | -11.2% | -9.2%[57.1 µM] | 2.4% | ?
CCOP(=S)(OCC)Oc1cc(C)oc(=O)c1 | 20µM* | 29.9µM* | -4.1% | 3.0% | 79.4µM* | 5.3%
COc1ccc(C=C2C(=O)N(C)C(=O)N(C)C2=O)cc1COc1ccc(NC(C)=O)cc1 | 39.8µM* | -26.8% | 14.3%[57.1 µM] | 18.7%[11.4 µM] | 3.9% | 11.3%
Cn1cccc1-c1cccnc1 | 20.8% | · | · | · | 2.7% | ·
Cc1cccc(N2CCC3(CC2)C(=O)NC(=O)NC3=O)c1 | · | -5.4% | -9.8% | -14.3% | -2.8% | -2.1%
NC(=O)C1=CN(C2OC(COP(=O)(O)OP(=O)(O)OC[C@H]3O[C@@H](n4cnc5c(N)ncnc54)[C@H](OP(=O)(O)O)[C@@H]3O)C(O)C2O)C=CC1 (stereo not given in full) | · | · | 12.4%[57.1 µM] | 21.6%[57.1 µM] | 8.4% | ·
O=C(CCl)Nc1nccs1 | -4.9% | -8.8% | 0.2% | 12.6µM* | 16.7% | -1.1%
CCCCCC(O)C1C(=O)OC(C)C(O)\C=C/C=C\C=C/C=C\C=C(\C)C(O)C(O)C(O)CC(O)CC(O)CC(O)CC(O)CC1O (stereo not given) | 9.3% | · | · | · | 1.9% | ·
COc1ccc(-n2c(-c3ccc(C)cc3)nc3ccccc3c2=O)cc1 | -18.9% | 4.9% | -4.7% | 3.2%[57.1 µM] | -13.5% | 3.8%
